From PubChem BioAssay AID1780 (National Center for Advancing Translational Sciences (NCATS), 2009)
Active and inactive are the calls of the source. The call rests on the fitted dose curve; in most records, active means well fitted curve in the direction sought with a large enough effect; inactive means no such curve, though single readings can be large or run the other way.

Biological target: Pyruvate kinase PKM (Homo sapiens) (UniProt P14618)
Assay: Confirmation Concentration-Response Assay for Activators of Human Muscle isoform 1 Pyruvate Kinase
Settings: purified hPK-M1, Kinase-Glo ATP luminescence, 1 h; series mostly up to 57.5 µM; activity change, positive = activation: at the top concentration
From the text: Confirmatory assay NIH Chemical Genomics Center [NCGC] Matthew G. Vander Heiden, M.D., Ph.D. [Harvard Medical School, 77 Avenue Louis Pasteur, Boston, MA 02115] NCGC Assay Overview: Human pyruvate kinase […] (hPK-M1) enzyme was supplied as a highly purified (>95% pure) preparation from Harvard Medical School and assayed for its ability to generate ATP from ADP using phosphoenolpyruvate (PEP) as a substrate. ATP generation was detected in a coupled reaction by luciferase-mediated luminescence, an ATP-dependent process. Pyruvate kinase substrates, PEP and ADP, were present in the assay at Km and approximately 10-fold below Km respectively. The enzyme was assayed at an intermediate level of activity to screen for both inhibitors and activators.
NCGC Assay Protocol Summary for M1-isoform: Three uL of substrate mix (at r.t.) in assay buffer (50 mM Imidazole pH7.2, 50 mM KCl, 7 mM MgCl2, 0.01% Tween 20, 0.05% BSA) was dispensed into white solid bottom 1,536 well microtiter plates so that the final concentrations of substrates in the assay were 0.1 mM ADP and 0.5 mM PEP. 23 nL of compound were delivered by a pin tool and 1 uL of enzyme mix (final concentration of 1 nM) in assay buffer (4 degree Celsius) was added. Plates were incubated at room temperature for 1 hour. Two uL of detection mix (Kinase-Glo, Promega; at 4 degree Celsius protected from light) was added and luminescence read by a ViewLux (Perkin Elmer) at 1 second exposure/plate. Data were normalized to the uninhibited (row 31). Additionally, a no enzyme and 5-fold enzyme control was dispensed in row 32, split equally between the two conditions.

Chain of Pyruvate kinase PKM (Homo sapiens) (P14618 whole entry, looked up, canonical isoform): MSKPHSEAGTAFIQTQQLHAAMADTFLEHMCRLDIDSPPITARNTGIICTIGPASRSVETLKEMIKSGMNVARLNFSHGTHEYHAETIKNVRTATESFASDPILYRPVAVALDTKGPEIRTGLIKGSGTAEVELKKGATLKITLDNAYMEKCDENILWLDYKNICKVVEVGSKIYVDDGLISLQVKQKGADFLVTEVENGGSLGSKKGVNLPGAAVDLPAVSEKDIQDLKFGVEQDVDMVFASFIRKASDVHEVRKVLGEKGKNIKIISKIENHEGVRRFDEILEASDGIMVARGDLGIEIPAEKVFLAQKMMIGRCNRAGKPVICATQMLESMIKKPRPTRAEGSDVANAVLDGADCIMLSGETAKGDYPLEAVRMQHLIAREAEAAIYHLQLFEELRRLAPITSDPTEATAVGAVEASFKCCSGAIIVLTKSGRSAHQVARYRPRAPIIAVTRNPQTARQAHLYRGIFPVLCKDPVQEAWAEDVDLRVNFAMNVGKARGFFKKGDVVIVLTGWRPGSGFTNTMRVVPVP

Activity change, positive = activation, inactive:
Cc1cc2c(s1)c1cnn(Cc3cccc(Cn4ncc5c6sc(C)cc6n(C)c5c4=O)c3F)c(=O)c1n2C 1.08%
O=S(=O)(c1c(F)cccc1F)C1CCN(S(=O)(=O)c2ccc3c(c2)OCCO3)CC1 10%
Cc1cc2c(s1)c1cnn(Cc3ccc(F)c(F)c3F)c(=O)c1n2C -1.55%
CCCc1cc(F)c(S(=O)(=O)N2CCN(S(=O)(=O)c3ccc4c(c3)OCCO4)CC2)cc1F 1.33%
COc1ccc(Cn2ncc3c4sc(C)cc4n(C)c3c2=O)cc1F -3.8%
Cc1cc2c(s1)c1cnn(Cc3cc(C(F)(F)F)cc(Cl)c3F)c(=O)c1n2C -0.316%
O=S(=O)(c1ccc2c(c1)OCCO2)N1CCN(S(=O)(=O)c2cccc[n+]2[O-])CC1 1.97%
Cc1cc2c(s1)c1cnn(Cc3ccccc3F)c(=O)c1n2C(C)C 2.21%
Cn1c2cc([N+](=O)[O-])sc2c2cnn(Cc3ccccc3F)c(=O)c21 6.32%
O=C(c1ccc2c(c1)OCCO2)N1CCN(S(=O)(=O)c2c(F)cccc2F)CC1 11%
COc1cc2c(s1)c1cnn(Cc3ccccc3F)c(=O)c1n2C -5.78%
C[C@H]1CN(S(=O)(=O)c2c(F)cccc2F)CCN1S(=O)(=O)c1ccc2c(c1)OCCO2 7.55%
CC(=O)Nc1cc2c(s1)c1cnn(Cc3ccccc3F)c(=O)c1n2C 0.505%
Cc1cc2c(s1)c1cnn(Cc3c(F)c(F)cc(F)c3F)c(=O)c1n2C 21%
Cc1nc2ccc(S(=O)(=O)N3CCN(S(=O)(=O)c4c(F)cccc4F)CC3)cc2s1 6.67%
C[C@@H]1CN(S(=O)(=O)c2c(F)cccc2F)CCN1S(=O)(=O)c1ccc2c(c1)OCCO2 10.3%
Cc1cc2c(s1)c1cnn(Cc3ccc(C(F)(F)F)cc3F)c(=O)c1n2C 8.07%
CCc1cc2c(s1)c1cnn(Cc3ccccc3F)c(=O)c1n2C 2.72%
O=S(=O)(NCCCCCCNS(=O)(=O)c1c(F)cccc1F)c1ccc2c(c1)OCCO2 4.36%
O=S(=O)(c1cccc(F)c1)N1CCN(S(=O)(=O)c2ccc3c(c2)OCCO3)CC1 7.95%
Cc1cc2c(s1)c1cnn(Cc3c(F)cccc3F)c(=O)c1n2C 4.85%
O=S(=O)(NCCCCCNS(=O)(=O)c1c(F)cccc1F)c1ccc2c(c1)OCCO2 1.5%
O=S(=O)(c1ccc2c(c1)OCCO2)N1CCN(S(=O)(=O)c2cc(F)c(F)cc2F)CC1 5.08%
CC(C)c1cc2c(s1)c1cnn(Cc3ccccc3F)c(=O)c1n2C 3.69%
Cn1c2cc(B(O)O)sc2c2cnn(Cc3ccccc3F)c(=O)c21 -1.07%
O=S(=O)(c1ccc2c(c1)OCCCO2)N1CCN(S(=O)(=O)c2c(F)cccc2F)CC1 5.12%
Cn1c2cc(C=O)sc2c2cnn(Cc3ccccc3F)c(=O)c21 -1.04%
O=S(=O)(NC1CCN(S(=O)(=O)c2ccc3c(c2)OCCO3)C1)c1c(F)cccc1F (stereo not given) -2.48%
Cc1cc2c(s1)c1cnn(Cc3ccc(F)cc3)c(=O)c1n2C -0.493%
O=S(=O)(c1ccc2c(c1)OCCO2)C1CCN(S(=O)(=O)c2c(F)cccc2F)CC1 7.52%
O=S(=O)(c1ccc2c(c1)OCCO2)N1CCN(S(=O)(=O)c2c(F)ccc(O)c2F)CC1 -0.69%
O=S(=O)(c1ccccc1)N1CCN(S(=O)(=O)c2ccc3c(c2)OCCO3)CC1 7.14%
Cc1cc2c(s1)c1cnn(Cc3ccccc3)c(=O)c1n2C 7.2%
N#Cc1ccc(S(=O)(=O)N2CCN(S(=O)(=O)c3ccc4c(c3)OCCO4)CC2)cc1 9.21%
C[C@H]1CN(S(=O)(=O)c2ccc3c(c2)OCCO3)CCN1S(=O)(=O)c1c(F)cccc1F 6.41%
O=S(=O)(NCCCCNS(=O)(=O)c1c(F)cccc1F)c1ccc2c(c1)OCCO2 -5.47%

outcome, inactive:
O=S(=O)(NC1CCC(NS(=O)(=O)c2c(F)cccc2F)CC1)c1ccc2c(c1)OCCO2 (stereo not given)
COc1ccc(S(=O)(=O)N2CCN(S(=O)(=O)c3c(F)cccc3F)CC2)cc1
Cn1c2cc(C#N)sc2c2cnn(Cc3ccccc3F)c(=O)c21
CC1(C)CCc2cc(S(=O)(=O)N3CCN(S(=O)(=O)c4c(F)cccc4F)CC3)ccc2O1
